# Source: the supplement of paper PMC10849652
# The full data set covers some 7,900 targets. This sample favours those with a hit. About 0.6% of all pairs of compound and target were hits. Values without a mark were called inactive.
# How the values were obtained:
# Test in all cases: log2 fold change, soluble protein after heating vs DMSO (PISA); higher = thermal stabilisation; K562 cells, 10 uM, 30 min; active = over 0.2 and 3.5 SD of the protein, either way, in both replicates (recomputed)
# [1] = compound: CC1=C(C=C(C=C1)NC(=O)C2=CC(=CC=C2)C(C)(C)C#N)NC3=CC4=C(C=C3)N=CN(C4=O)C
# Method in brief: (§1)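 For each measurement, 10 μM compound was applied for 30 min to K562 cells at 2×10^6 cells/mL. Aliquots were heated for 3 min across 48°C-58°C, pooled, and extracted in PBS with 0.5% NP-40 at 4°C; the supernatant after 21,000xg for 90 min was soluble protein. This was quantified by TMTpro 16plex LC-MS/MS with channel sums equalised, and thermal stability was reported relative to control samples from duplicates, on a log2 fold-change scale.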
# [2] = compound: CC1=C(C=C(C=C1)NC(=O)C2=CC(=CC=C2)N(C)C)NC(=O)C3=CC=C(C=C3)O
# Method in brief: as §1
# [3] = compound: CC1=CC=C(C=C1)SC2=C3C=C(SC3=CN=C2)C(=O)N
# Method in brief: as §1
# [4] = compound: CC1=NC(=CC=C1)C2=C(N=C(N2)C(C)(C)C)C3=CC4=NC=CN=C4C=C3
# Method in brief: as §1
# Nexturastat A = compound: CCCCN(Cc1ccc(C(=O)NO)cc1)C(=O)Nc1ccccc1 [Nexturastat A]
# Method in brief: as §1
# vemurafenib = compound: CCCS(=O)(=O)Nc1ccc(F)c(C(=O)c2c[nH]c3ncc(-c4ccc(Cl)cc4)cc23)c1F [vemurafenib]
# Method in brief: as §1
# [5] = compound: CCCS(=O)(=O)Nc1ccc(F)c(C(=O)c2c[nH]c3ncc(Cl)cc23)c1F
# Method in brief: as §1
# [6] = compound: CCCc1cc(C)[nH]c(=O)c1CNC(=O)c1cc(-c2ccnc(N3CCN(C)CC3)c2)cc2c1cnn2C(C)C
# Method in brief: as §1
# givinostat = compound: CCN(CC)Cc1ccc2cc(COC(=O)Nc3ccc(C(=O)NO)cc3)ccc2c1 [givinostat]
# Method in brief: as §1
# barasertib = compound: CCN(CCCOc1ccc2c(Nc3cc(CC(=O)Nc4cccc(F)c4)[nH]n3)ncnc2c1)CCOP(=O)(O)O [barasertib]
# Method in brief: as §1
# Chain of UniProt P05091 (P05091 whole entry, looked up): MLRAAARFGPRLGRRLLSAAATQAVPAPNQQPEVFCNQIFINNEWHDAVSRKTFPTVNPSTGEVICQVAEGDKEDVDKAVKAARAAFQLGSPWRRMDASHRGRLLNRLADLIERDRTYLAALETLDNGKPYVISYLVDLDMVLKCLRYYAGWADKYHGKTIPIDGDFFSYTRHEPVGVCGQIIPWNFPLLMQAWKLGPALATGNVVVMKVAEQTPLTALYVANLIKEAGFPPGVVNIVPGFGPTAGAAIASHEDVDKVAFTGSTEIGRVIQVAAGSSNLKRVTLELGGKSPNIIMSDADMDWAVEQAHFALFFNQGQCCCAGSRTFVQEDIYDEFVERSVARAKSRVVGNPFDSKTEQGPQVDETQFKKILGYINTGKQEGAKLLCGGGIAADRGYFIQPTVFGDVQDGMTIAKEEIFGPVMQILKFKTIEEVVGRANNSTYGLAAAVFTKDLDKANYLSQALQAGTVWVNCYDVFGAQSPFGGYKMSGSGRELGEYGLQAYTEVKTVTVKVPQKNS
# Chain of UniProt P49748 (P49748 whole entry, looked up): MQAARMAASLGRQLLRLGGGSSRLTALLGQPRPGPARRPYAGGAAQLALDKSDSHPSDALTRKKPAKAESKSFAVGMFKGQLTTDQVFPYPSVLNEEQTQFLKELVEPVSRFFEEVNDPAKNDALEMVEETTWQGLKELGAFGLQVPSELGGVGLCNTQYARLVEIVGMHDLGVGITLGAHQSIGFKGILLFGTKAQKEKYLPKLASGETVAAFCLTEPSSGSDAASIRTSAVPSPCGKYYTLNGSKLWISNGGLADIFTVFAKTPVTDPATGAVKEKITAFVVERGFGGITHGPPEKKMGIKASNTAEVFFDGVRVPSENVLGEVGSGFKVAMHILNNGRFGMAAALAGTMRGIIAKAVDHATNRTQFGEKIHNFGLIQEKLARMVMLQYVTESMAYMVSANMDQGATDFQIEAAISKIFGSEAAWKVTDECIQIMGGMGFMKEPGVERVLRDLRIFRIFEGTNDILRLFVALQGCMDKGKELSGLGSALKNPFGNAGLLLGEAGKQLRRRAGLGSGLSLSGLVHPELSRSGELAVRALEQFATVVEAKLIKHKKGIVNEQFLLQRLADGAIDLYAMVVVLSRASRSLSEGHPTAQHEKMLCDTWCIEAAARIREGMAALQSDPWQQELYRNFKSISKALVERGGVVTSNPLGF
# Chain of UniProt Q9UI12 (Q9UI12 whole entry, looked up): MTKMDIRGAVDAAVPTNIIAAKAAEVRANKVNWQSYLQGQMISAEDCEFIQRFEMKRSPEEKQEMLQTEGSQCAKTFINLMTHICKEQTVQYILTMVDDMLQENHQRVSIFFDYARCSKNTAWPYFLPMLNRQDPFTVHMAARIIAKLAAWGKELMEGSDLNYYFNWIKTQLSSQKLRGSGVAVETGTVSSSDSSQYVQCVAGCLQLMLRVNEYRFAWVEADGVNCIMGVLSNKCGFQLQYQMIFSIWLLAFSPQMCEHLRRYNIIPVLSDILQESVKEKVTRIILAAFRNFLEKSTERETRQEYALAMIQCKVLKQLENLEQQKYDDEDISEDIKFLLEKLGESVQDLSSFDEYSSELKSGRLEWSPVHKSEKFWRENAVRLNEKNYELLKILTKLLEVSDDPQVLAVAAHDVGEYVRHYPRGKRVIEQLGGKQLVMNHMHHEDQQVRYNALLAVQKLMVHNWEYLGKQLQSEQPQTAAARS
# Chain of UniProt Q9ULX6 (Q9ULX6 whole entry, looked up): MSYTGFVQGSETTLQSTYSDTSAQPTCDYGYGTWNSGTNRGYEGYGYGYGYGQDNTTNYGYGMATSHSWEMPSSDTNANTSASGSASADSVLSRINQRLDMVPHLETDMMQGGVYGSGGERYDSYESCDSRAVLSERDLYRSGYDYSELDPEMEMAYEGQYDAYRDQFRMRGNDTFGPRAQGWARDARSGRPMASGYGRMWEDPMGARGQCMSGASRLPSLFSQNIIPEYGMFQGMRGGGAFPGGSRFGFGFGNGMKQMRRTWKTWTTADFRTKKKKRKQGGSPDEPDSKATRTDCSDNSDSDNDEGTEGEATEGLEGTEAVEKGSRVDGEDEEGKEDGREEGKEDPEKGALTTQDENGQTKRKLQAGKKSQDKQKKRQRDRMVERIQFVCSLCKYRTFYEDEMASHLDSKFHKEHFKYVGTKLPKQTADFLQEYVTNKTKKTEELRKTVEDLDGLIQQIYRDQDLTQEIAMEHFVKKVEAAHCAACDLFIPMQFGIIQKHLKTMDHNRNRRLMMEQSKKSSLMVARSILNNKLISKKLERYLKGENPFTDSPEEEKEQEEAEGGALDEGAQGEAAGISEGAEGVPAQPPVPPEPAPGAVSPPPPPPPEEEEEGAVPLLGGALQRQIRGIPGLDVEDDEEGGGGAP
# Chain of UniProt Q16864 (Q16864 whole entry, looked up): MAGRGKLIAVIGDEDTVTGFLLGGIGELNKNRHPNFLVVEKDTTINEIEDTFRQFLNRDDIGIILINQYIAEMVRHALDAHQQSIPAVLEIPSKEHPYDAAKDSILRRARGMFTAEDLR
# Chain of UniProt Q8NHH9 (Q8NHH9 whole entry, looked up): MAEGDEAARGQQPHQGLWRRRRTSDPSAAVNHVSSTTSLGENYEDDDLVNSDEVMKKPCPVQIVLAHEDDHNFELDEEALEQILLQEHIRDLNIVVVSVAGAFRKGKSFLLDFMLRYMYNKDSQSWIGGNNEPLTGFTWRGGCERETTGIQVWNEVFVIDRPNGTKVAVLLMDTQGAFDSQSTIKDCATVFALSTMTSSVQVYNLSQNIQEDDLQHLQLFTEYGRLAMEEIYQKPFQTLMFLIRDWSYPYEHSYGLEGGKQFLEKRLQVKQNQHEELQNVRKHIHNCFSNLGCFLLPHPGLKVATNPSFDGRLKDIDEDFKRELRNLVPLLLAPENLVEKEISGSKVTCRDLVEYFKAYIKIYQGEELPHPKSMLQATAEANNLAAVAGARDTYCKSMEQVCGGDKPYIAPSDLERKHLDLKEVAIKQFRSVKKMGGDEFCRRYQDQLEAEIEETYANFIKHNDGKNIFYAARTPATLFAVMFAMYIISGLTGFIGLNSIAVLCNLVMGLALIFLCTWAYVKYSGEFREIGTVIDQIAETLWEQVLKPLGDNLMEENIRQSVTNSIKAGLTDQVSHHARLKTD
# Chain of UniProt P08758 (P08758 whole entry, looked up): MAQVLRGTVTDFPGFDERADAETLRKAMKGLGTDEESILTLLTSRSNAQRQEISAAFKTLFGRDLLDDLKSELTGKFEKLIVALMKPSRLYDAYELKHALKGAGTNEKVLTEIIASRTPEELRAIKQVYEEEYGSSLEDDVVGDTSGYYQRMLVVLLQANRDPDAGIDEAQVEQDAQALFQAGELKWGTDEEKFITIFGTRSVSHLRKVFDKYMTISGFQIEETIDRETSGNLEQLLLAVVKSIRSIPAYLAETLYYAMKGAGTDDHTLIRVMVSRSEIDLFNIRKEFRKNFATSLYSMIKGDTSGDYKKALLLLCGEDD
# Chain of UniProt P49189 (P49189 whole entry, looked up): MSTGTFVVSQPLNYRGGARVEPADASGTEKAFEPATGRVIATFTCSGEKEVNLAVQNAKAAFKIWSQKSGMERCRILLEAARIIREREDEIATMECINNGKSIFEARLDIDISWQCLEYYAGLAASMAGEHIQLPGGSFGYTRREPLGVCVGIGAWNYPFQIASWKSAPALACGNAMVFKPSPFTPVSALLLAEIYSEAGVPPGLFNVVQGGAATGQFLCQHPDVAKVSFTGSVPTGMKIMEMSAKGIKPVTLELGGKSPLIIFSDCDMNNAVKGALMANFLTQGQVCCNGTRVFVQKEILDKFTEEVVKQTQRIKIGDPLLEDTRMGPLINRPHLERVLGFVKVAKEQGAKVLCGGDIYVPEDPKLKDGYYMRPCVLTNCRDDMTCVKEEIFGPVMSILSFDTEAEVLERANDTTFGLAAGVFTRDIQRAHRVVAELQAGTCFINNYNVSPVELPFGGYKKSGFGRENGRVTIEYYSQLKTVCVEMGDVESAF
# Chain of UniProt Q9NYF8 (Q9NYF8 whole entry, looked up): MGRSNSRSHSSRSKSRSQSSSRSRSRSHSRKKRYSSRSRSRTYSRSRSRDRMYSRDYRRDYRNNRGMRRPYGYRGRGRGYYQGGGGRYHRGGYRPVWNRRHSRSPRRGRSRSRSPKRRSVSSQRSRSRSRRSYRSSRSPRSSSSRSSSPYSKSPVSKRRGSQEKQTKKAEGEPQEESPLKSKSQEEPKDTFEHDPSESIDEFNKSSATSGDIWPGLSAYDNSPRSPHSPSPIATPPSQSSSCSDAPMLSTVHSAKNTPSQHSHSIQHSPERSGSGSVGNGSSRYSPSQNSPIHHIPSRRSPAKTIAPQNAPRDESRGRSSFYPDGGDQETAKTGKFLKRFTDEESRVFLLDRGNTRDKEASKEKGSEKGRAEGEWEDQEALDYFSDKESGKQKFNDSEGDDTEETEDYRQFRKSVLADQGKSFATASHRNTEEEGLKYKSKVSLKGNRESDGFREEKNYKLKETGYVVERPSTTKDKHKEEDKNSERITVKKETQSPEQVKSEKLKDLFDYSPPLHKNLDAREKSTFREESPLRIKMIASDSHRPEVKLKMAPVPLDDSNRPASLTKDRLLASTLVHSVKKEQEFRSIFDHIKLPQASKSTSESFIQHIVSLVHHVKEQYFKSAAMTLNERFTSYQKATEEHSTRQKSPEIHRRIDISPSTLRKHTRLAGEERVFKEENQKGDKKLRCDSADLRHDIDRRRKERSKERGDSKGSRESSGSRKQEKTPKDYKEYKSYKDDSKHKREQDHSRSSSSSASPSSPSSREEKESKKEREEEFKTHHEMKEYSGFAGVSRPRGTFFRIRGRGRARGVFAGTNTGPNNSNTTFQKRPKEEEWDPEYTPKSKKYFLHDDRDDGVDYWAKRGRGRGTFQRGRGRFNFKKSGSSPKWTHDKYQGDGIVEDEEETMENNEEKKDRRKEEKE
# Chain of UniProt Q6QNY0 (Q6QNY0 whole entry, looked up): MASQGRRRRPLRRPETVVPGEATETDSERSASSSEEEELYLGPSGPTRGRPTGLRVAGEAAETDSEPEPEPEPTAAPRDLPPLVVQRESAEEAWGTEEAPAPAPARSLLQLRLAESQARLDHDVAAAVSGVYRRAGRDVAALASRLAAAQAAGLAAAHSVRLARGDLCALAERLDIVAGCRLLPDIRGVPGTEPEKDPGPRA
Target,log2 fold change [1],log2 fold change [2],log2 fold change [3],log2 fold change [4],log2 fold change (Nexturastat A),log2 fold change (vemurafenib),log2 fold change [5],log2 fold change [6],log2 fold change (givinostat),log2 fold change (barasertib)
ATP6V1H (UniProt Q9UI12),0.028,-0.016,0.045,0.014,-0.008,-0.004,0.077,0.022,0.03,0.018
ACAP2 (UniProt Q15057),-0.046,0,-0.038,0.033,0,0.046,0.057,-0.04,0.028,0
ACADVL isoform 3 (UniProt P49748),-0.004,0.01,0.024,-0.002,-0.073,-0.009,0.01,-0.002,0.026,0.006
APLP2 (UniProt Q06481),0.088,-0.043,-0.003,-0.009,-0.053,-0.033,0.011,0.018,-0.041,-0.04
ARL2BP (UniProt Q9Y2Y0),0.154,-0.033,0.012,0.281,0.043,-0.031,0.071,0.102,-0.041,0.079
BECN1 (UniProt Q14457),-0.04,0.029,0,0.04,0.015,0.055,-0.01,-0.024,-0.018,-0.012
ATL2 (UniProt Q8NHH9),0.022,-0.107,-0.013,0.029,0.037,-0.004,0.005,-0.104,0.023,0.019
ATR (UniProt Q13535),-0.012,-0.022,0.013,-0.126,0.005,0.035,-0.001,0.015,0.039,0.037
ACIN1 (UniProt Q9UKV3),-0.028,0.039,-0.015,-0.013,0.044,0,0.014,0.023,0.105,-0.008
ATP6V1F isoform 2 (UniProt Q16864),-0.139,0.034,0.011,0.06,0.146,0.123,-0.055,0.038,-0.044,0.072
AHCYL1 (UniProt O43865),-0.103,0.003,-0.061,0.011,0.014,-0.029,-0.015,-0.039,-0.026,-0.036
BCLAF1 (UniProt Q9NYF8),0.012,-0.102,0.004,0.128,0.098,0.225,0.097,0.009,0.137,-0.071
ANP32E (UniProt Q9BTT0),0.041,-0.098,0.091,-0.02,-0.11,0.091,0.035,-0.001,0.112,0.076
BLOC1S3 (UniProt Q6QNY0),-0.03,0.049,0.046,0.052,-0.031,-0.049,-0.029,-0.058,-0.016,0.021
ACADM isoform 2 (UniProt P11310),-0.018,-0.024,0.001,0.017,0.009,0.009,-0.015,-0.042,-0.033,0
AKAP8L (UniProt Q9ULX6),-0.124,-0.007,-0.092,0.005,0.054,0.069,0.067,0.02,0.004,0.047
AFDN isoform 5 (UniProt P55196),-0.031,-0.049,0,0.087,-0.033,0.021,0.023,0.007,0.062,0.015
AHSA1 (UniProt O95433),-0.014,0.006,0,0.062,-0.019,0.029,0.036,-0.024,-0.015,0.027
ALDH9A1 isoform 3 (UniProt P49189),0.01,0.012,0.03,0.01,-0.049,0.006,0.006,-0.019,-0.005,0.01
ATP7B (UniProt P35670),-0.005,-0.113,0.028,0.032,-0.013,-0.001,0.032,0.036,-0.005,-0.02
BAIAP2 (UniProt Q9UQB8),-0.019,0.01,0.007,-0.012,0.041,0.021,0.068,0.048,0.029,0.048
ALDH2 (UniProt P05091),0.089,0.03,0.039,0.029,-0.264 (active),0.044,-0.011,-0.012,0.016,0.003
ADK (UniProt P55263),0.03,-0.027,0,-0.011,-0.04,-0.013,-0.046,0.106,-0.076,-0.026
AKR1C2 (UniProt P52895),-0.153,-0.222,-0.166,-0.077,0.205,-0.046,-0.179,0.024,0.159,-0.018
AP2M1 (UniProt Q96CW1),0.022,-0.019,-0.023,0.002,0.073,-0.006,0.014,-0.049,0.031,-0.074
BCCIP (UniProt Q9P287),-0.023,-0.015,-0.009,-0.01,-0.002,0.02,0.036,-0.004,0.035,0.033
ANKZF1 (UniProt Q9H8Y5),0.011,0,-0.055,-0.059,0.399,-0.011,-0.042,0.132,0.195,0.04
ANXA5 (UniProt P08758),0.057,-0.065,-0.01,0.068,-0.116,0.07,0.071,0.039,0.033,0.034
AIFM2 (UniProt Q9BRQ8),0.013,0,0,-0.017,0.019,-0.036,-0.026,0.021,0.011,-0.024
